Pf Dd2 inh – qHTS Primary assay for Inhibitors of Plasmodium falciparum Dd2 growth in vitro; Potency, µM (top dose mostly 28.9 µM), for the others: at the top dose activity, negative = inhibition, most hits filed as inhibitors; actives 4.3% (n = 120,000); P. falciparum Dd2 growth, SYBR Green, 72 h; AID 1347417, 2020; active = well fitted inhibition curve with a large enough effect;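 also: plate controls were DMSO vehicle for no effect and reference drug for full effect; nearly all actives have a fitted effect of over 65% in size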
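Infected erythrocytes (Dd2, 0.3% parasitemia, 2.5% hematocrit final) are added to compound in RPMI-1640/Albumax II medium, grown 72 h at 37C in low oxygen, then lysed with saponin/Triton-X containing SYBR Green and read by fluorescence.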
* hit, by the source's call; i = inactive; [ ] = another dose, or the depositor's remark. The full list was thinned out, with hits kept by preference. Potency is read from the fitted curve at half-maximal effect.

SMILES	Pf Dd2 inh
c1cc(-c2cc(-c3ccncc3)c3cncn3c2)c2[nH]ncc2c1	i
O=C1COc2ccc(-c3ccsc3)nc2CN1Cc1ccc(C(F)(F)F)cc1	7.94µM*
O=C(c1cncc(N2CCCC(CCc3cccc(F)c3)C2)n1)N1CCCCC1 (centres undefined)	11.2µM*
Cc1cc(C)c(NC(=O)CSC2=Nc3ccccc3C3=NC(CC(=O)NCc4cccs4)C(=O)N23)c(C)c1 (centres undefined)	12.6µM*
COCCN1C(=O)c2ccccc2C(C(=O)NC2CCCCCC2)C12CCCC2 (centres undefined)	-13.4%
O=C(O)c1ccc(-c2ncc3cnc(C4=CCOCC4)cn23)cc1	-18.2%[44.1 µM]
CC(C)N1C[C@H](O)C[C@H]1c1nnc2n1CCN(C(=O)CCc1nc3ccccc3s1)C2	5.8%
COc1ccc(C(=O)N2CCOCC3(CN(Cc4cc(F)cc(F)c4)C3)C2)cc1	17.5%[44.1 µM]
CC(=O)N1CCN(c2ncnc3c2CN(c2ccc([N+](=O)[O-])cc2)C(=O)N(C)C3)CC1	23.7%
CC1=C[C@@H](CNC(=O)COc2ccccc2)[C@H](C(C)C)C[C@H]1CC(=O)NCCN(C)C	-7.5%[44.1 µM]
CC(=O)N1CCN(c2ccnc(-c3nnc(C)n3-c3ccccc3)c2)CC1	-18.0%[44.1 µM]
Cn1nc(C(=O)Nc2ccc3c(c2)C(=O)N2CCC[C@H]2C(=O)N3)c2ccccc21	-15.6%
COC(=O)CN1C(=O)[C@@H]2C[C@@H](O)CN2C2(CN(Cc3ccc(OC)cc3)C2)C1=O	42.4%[44.1 µM]
Cc1ccc(S(=O)(=O)N2CCC(OC3CCN(Cc4ccccc4)CC3)CC2)cc1C	0.891µM*
CC(=O)N1CC2(CCN(C3COC3)C2)Cc2ccccc21 (centres undefined)	-8.8%[44.1 µM]
Cc1ccc2oc(=O)c3cnn(CC(=O)N4CCN(c5cccc(C(F)(F)F)c5)CC4)c3c2c1	72.9%[5.79 µM]
CCOC(=O)COc1ccc(/C=C(\C#N)c2nc3ccc(C)cc3[nH]2)cc1OC	i
Cc1onc(C(=O)NCC(=O)N2CCCCCNC(=O)CC2c2ccccc2)c1Cn1cccn1 (centres undefined)	-7.2%
COc1ccc(C(=O)N2CCn3c(nn(-c4ccc(F)cc4F)c3=O)C2)cc1	16.4%
COCCN1CCCCC(CC(=O)Nc2ccc(C)cc2)C1=O (centres undefined)	-12.1%
COc1ncccc1-c1cc(C(=O)NCCN2CCOCC2)c2c(c1)ncn2C	22.8%[44.1 µM]
COC(=O)[C@H](Cc1ccc(OC)cc1)NC(=O)[C@H]1CN(C(=O)Nc2ccccc2)CCN1C(=O)C1CCCCC1	i
COCCn1c(=O)n([C@H]2CCCN(C(=O)CC(C)C)C2)c2ncccc21	-5.7%
CC(C)(C)OC(=O)N1CC(Nc2ccc(O)cc2)C1	11.2µM*
COc1ccc(CCC(=O)N2CCCN(c3cc(-c4ccc(OC)cc4)[nH]n3)CC2)cc1	-12.9%
SMILES	Pf Dd2 inh
CN(Cc1cc(-c2ccncc2)no1)C(=O)CCc1cc2n(n1)CCCNC2	1.8%
O=C(c1ccc(Cl)cc1)N1CC2(CCCN2Cc2cccnc2)Cc2ccccc21 (centres undefined)	10µM*
N#Cc1ccc(CN2CC3(Cc4ccccc4C(=O)N3)C2)cc1	-5.4%
CCN(CCCNC(=O)c1cc2c(=O)n(C)c3ccccc3c2s1)c1ccccc1	12.6%[5.79 µM]
O=[N+]([O-])c1cccnc1N1CC2CCC(C1)N2CC(F)(F)F	17.7%
Cc1ccc(CNC(=O)c2ccc(Nc3nc4ccccc4n4nnnc34)cc2)cc1	-2.9%
COc1ccc(-n2nc(C3CCCN(C(=O)c4ccc(C(F)(F)F)cc4)C3)[nH]c2=O)cc1 (centres undefined)	-17.6%
CCc1nc2cc(N3CCC(C(=O)NC(C)c4cccnc4)CC3)cnc2nc1CC (centres undefined)	-10.9%
CC(=O)N1CCN(C[C@@H]2C=C(C)[C@H](Cc3nnc(-c4ccccc4F)o3)C[C@H]2C(C)C)CC1	12.6µM*
COc1cc(C2CC(=O)N(Cc3ccc(F)cc3)c3ccccc3S2)cc(OC)c1OC (centres undefined)	1.12µM*
Cc1ccc(C)c(NC(=O)CN2C(=O)C3(SCC(=O)N3c3ccc(C)c(C)c3)c3ccccc32)c1 (centres undefined)	11.2µM*
CN(C)C[C@H]1C[C@@H](CO)CN(C(=O)c2cc(-c3ccccc3F)n[nH]2)C1	12.3%
O=C(c1ccccc1)N1CC2(CCCCN2Cc2cccnc2)Cc2ccccc21 (centres undefined)	10µM*
COCC1CN(C2CCC2)CC12CCN(C(=O)c1cccc(C#N)c1)CC2 (centres undefined)	-23.2%
COCC(=O)NC[C@H]1O[C@H](Cc2cc(-c3ccc(F)cc3)on2)CC[C@@H]1O	14.1µM*
Cc1cc(NC(=O)CN2C(=O)NC(c3ccc(Cl)cc3)C3=C2COC3=O)ccc1Br (centres undefined)	-0.6%
COCC1CN(C)CC12CCN(Cc1ccc(F)c(Cl)c1)CC2 (centres undefined)	5.01µM*
Cc1ccc(CNC(=O)c2cc3cn(C(C)C)cc3s2)o1	i
COc1cccc2cc(-c3nc(Nc4cccc(C)c4C)sc3C)c(=O)oc12	4.9%
O=C1NCC2(CCN(CC3CCCCC3)CC2)Oc2ccccc21	3.4%
O=C(NC1CCCCC1)N1CCCCCC1c1nc(-c2ccncc2)no1 (centres undefined)	-47.0%
COc1cccc(CNC(=O)[C@@H]2C[C@@H](O)CN2C2CCN(C(=O)c3ccncc3)CC2)c1	-19.3%
COc1ccc(C(=O)NC2CCN(c3cnn(C)c(=O)c3)CC2)c(OC)c1	-18.7%
Cn1ccc2c(C(=O)NCCc3cnc[nH]3)nc(-c3ccccc3)cc21	-27.8%[44.1 µM]
CCC(=O)N1CCc2cc(CNC(=O)Cc3ccc(OC)c(OC)c3)ccc21	23.4%
SMILES	Pf Dd2 inh
Cc1ccc(S(N)(=O)=O)cc1C(=O)N[C@H]1[C@@H]2CCO[C@@H]2[C@@H]1C1CCCC1	0.1%
COc1ccc(-c2cc(N3CCCN(C(=O)CC4CCCCC4)CC3)n[nH]2)cc1	-6.8%
Cc1cc(F)ccc1CN1CCC(CO)(CN2CCCC2)CC1	i
CC(C)C[C@H]1NC(=O)[C@@H]2C[C@@H](n3nnc(C(N)=O)c3C(N)=O)CCN2C1=O	31.3%[44.1 µM]
Cc1ccc(N2CC(NC(=O)c3cccc(CCC(C)(C)O)c3)CC2=O)cc1 (centres undefined)	-20.7%
CCOc1ccc(CN2C(=O)c3ccccc3Sc3ccc(C(=O)OC)cc32)cc1	15.9%
COc1ccc(-c2cn3c(n2)sc2cc(C(=O)Nc4cccc(OC)c4)ccc23)cc1	-4.2%
CC(C)CCNC(=O)C1CCCN(Cc2cccnc2)CCC(=O)NCC1 (centres undefined)	-15.8%
O=C(CN1C(=O)NC(c2ccccc2Cl)C2=C1COC2=O)NCc1ccc2c(c1)OCO2 (centres undefined)	i
OCCC1CN(CCOc2ccc(F)cc2)CCN1CC1CCCCC1 (centres undefined)	8.91µM*
Cn1cnnc1CC1CCN(C(=O)c2ccc(Oc3ccccc3)o2)CC1	8.9%
O=C(CSc1nc2c([nH]c3ccccc32)c(=O)n1-c1ccccc1)Nc1ccccc1C(F)(F)F	27.7%
Cc1ccc(C(=O)N2CCCN(Cc3ccncc3)C(c3ccccc3)CC(=O)NCC2)cn1 (centres undefined)	i
CN(C)C[C@@H]1CN(c2ncccn2)C[C@H]1NC(=O)c1cccc(Cl)c1	-14.1%
COc1ccc(C2C(C(=O)Nc3ccccc3)=C(C)Nc3c(C(=O)Nc4ccccc4)cnn32)cc1 (centres undefined)	3.55µM*
O=C(NC[C@H]1O[C@H](Cc2cc(CN3CCOCC3)on2)CC[C@@H]1O)c1cccc(F)c1	-15.5%[44.1 µM]
CCC(c1cccs1)N1C(=O)[C@H]2CN(C(=O)NC)C[C@H]2C1=O (some centres undefined)	44.9%

Screening data deposited in PubChem BioAssay by National Center for Advancing Translational Sciences (NCATS).
